Measurements: PubChem BioAssay (NCATS)
Records with an inconclusive call do not appear. Activity calls are given as the source filed them. Calls follow the shape of the dose curve; as a rule, active = well fitted inhibition curve with a large enough effect; inconclusive = small, poorly fitted or top-dose-only effect; inactive = flat fitted curve, though single readings scatter.

Assays:
[1] = molecular target: Luciferin 4-monooxygenase (Photinus pyralis) (UniProt P08659); experiment: Biochemical firefly luciferase enzyme assay for NPC (AID 624030);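 also: purified P. pyralis luciferase at 10 nM with luciferin and ATP substrate; 0% = DMSO and -100% = full luciferase inhibition by PTC124 control; nearly all actives have a fitted effect of over 70% in size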
Chain of Luciferin 4-monooxygenase (Photinus pyralis) (P08659 whole entry, looked up): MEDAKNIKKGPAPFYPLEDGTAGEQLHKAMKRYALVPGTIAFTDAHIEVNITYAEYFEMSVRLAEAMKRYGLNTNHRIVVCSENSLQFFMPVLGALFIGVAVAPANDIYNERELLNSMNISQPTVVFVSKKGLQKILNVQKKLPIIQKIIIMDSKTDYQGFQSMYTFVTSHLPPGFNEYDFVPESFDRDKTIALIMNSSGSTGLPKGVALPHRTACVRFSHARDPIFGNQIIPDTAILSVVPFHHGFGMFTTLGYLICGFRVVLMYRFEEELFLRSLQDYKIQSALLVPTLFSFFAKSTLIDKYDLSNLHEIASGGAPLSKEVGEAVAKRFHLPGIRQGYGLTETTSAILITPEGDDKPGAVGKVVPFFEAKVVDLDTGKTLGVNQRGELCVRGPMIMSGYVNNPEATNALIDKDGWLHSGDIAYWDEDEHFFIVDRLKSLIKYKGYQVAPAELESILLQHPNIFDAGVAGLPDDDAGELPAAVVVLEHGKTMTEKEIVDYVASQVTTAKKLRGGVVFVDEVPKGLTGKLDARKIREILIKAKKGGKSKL
In short: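 Purified P. pyralis luciferase at 10 nM in 50 mM Tris Acetate (final), luminescence read within 5 minutes of enzyme addition to compounds. Activity normalised to PTC124 versus DMSO; concentration-response curves classed by r2, magnitude and activity.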

[2] = qHTS profiling for inhibitors of Plasmodium falciparum proliferation (AID 504749);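 also: 0% = DMSO vehicle and full inhibition = artemisinin control; nearly all actives have a fitted effect of over 60% in size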; details: P. falciparum in erythrocytes, SYBR Green DNA, 72 h, at 28.7 µM (top of the series)
In short: (§1)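 P. falciparum-infected erythrocytes (0.3% parasitemia, 2.5% hematocrit) incubated with compound 72 h at 37 C, 5% CO2. Parasite DNA detected by SYBR Green after lysis, overnight at room temperature; normalised to 0.29 uM artemisinin and DMSO.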

AS120 = experiment: as above; details: P. falciparum in erythrocytes, SYBR Green DNA, 72 h; series mostly up to 28.7 µM
In short: as §1

ATS189 = experiment: as above; details: P. falciparum in erythrocytes, SYBR Green DNA, 72 h; series mostly up to 28.7 µM
In short: as §1

CP192 = experiment: as above; details: P. falciparum in erythrocytes, SYBR Green DNA, 72 h; series mostly up to 28.7 µM
In short: as §1

CP201 = experiment: as above; details: P. falciparum in erythrocytes, SYBR Green DNA, 72 h; series mostly up to 28.7 µM
In short: as §1

CP211 = experiment: as above; details: P. falciparum in erythrocytes, SYBR Green DNA, 72 h; series mostly up to 28.7 µM
In short: as §1

CP237 = experiment: as above; details: P. falciparum in erythrocytes, SYBR Green DNA, 72 h; series mostly up to 28.7 µM
In short: as §1

CP238 = experiment: as above; details: P. falciparum in erythrocytes, SYBR Green DNA, 72 h; series mostly up to 28.7 µM
In short: as §1

CP262 = experiment: as above; details: P. falciparum in erythrocytes, SYBR Green DNA, 72 h; series mostly up to 28.7 µM
In short: as §1

CP286 = experiment: as above; details: P. falciparum in erythrocytes, SYBR Green DNA, 72 h; series mostly up to 28.7 µM
In short: as §1

CP315 = experiment: as above; details: P. falciparum in erythrocytes, SYBR Green DNA, 72 h; series mostly up to 28.7 µM
In short: as §1

CP325 = experiment: as above; details: P. falciparum in erythrocytes, SYBR Green DNA, 72 h; series mostly up to 28.7 µM
In short: as §1

DFO2036 = experiment: as above; details: P. falciparum in erythrocytes, SYBR Green DNA, 72 h; series mostly up to 28.7 µM
In short: as §1

Dd2 = experiment: as above; details: P. falciparum in erythrocytes, SYBR Green DNA, 72 h; series mostly up to 28.7 µM
In short: as §1

ECU = experiment: as above; details: P. falciparum in erythrocytes, SYBR Green DNA, 72 h; series mostly up to 28.7 µM
In short: as §1

FAB9 = experiment: as above; details: P. falciparum in erythrocytes, SYBR Green DNA, 72 h; series mostly up to 28.7 µM
In short: as §1

HB3 = experiment: as above; details: P. falciparum in erythrocytes, SYBR Green DNA, 72 h; series mostly up to 28.7 µM
In short: as §1

N140 = experiment: as above; details: P. falciparum in erythrocytes, SYBR Green DNA, 72 h; series mostly up to 28.7 µM
In short: as §1

PC49 = experiment: as above; details: P. falciparum in erythrocytes, SYBR Green DNA, 72 h; series mostly up to 28.7 µM
In short: as §1

CCCC(=O)O[C@]1(C(=O)COC(C)=O)CC[C@H]2C3C[C@H](F)C4=CC(=O)C=CC4(C)[C@@]3(F)[C@@H](O)CC21C (some centres not stated)
inactive: Potency [1] | activity, negative = inhibition ([2]; parasite line A) -8.4% | activity, negative = inhibition ([2]; parasite line B) -24.8% | Potency (AS120) | Potency (ATS189) | Potency (CP192) | Potency (CP201) | Potency (CP211) | Potency (CP237) | Potency (CP238) | Potency (CP262) | Potency (CP286) | Potency (CP315) | Potency (CP325) | Potency (DFO2036) | Potency (Dd2) | Potency (ECU) | Potency (FAB9) | Potency (HB3) | Potency (N140) | Potency (PC49)

CNC1C(O)C(OC2C(NC(=O)C(O)CN)CC(N)C(OC3OC(CN)C(O)C(O)C3O)C2O)OCC1(C)O (configuration not stated)
inactive: Potency [1] | activity, negative = inhibition ([2]; parasite line A) 1.08% | activity, negative = inhibition ([2]; parasite line B) -10.1% | Potency (AS120) | Potency (ATS189) | Potency (CP192) | Potency (CP201) | Potency (CP211) | Potency (CP237) | Potency (CP238) | Potency (CP286) | Potency (CP315) | Potency (CP325) | Potency (DFO2036) | Potency (Dd2) | Potency (ECU) | Potency (FAB9) | Potency (HB3) | Potency (N140) | Potency (PC49)

Cc1cnc(C(=O)O)cn1
inactive: Potency [1] | activity, negative = inhibition ([2]; parasite line A) 9.61% | activity, negative = inhibition ([2]; parasite line B) 7.1% | Potency (AS120) | Potency (ATS189) | Potency (CP192) | Potency (CP201) | Potency (CP211) | Potency (CP237) | Potency (CP238) | Potency (CP262) | Potency (CP286) | Potency (CP315) | Potency (CP325) | Potency (DFO2036) | Potency (Dd2) | Potency (ECU) | Potency (FAB9) | Potency (HB3) | Potency (N140) | Potency (PC49)

CC(=O)OCC(=O)[C@@]1(O)CCC2C3C[C@H](C)C4=CC(=O)C=CC4(C)C3C(O)CC21C (some centres not stated)
inactive: Potency [1] | activity, negative = inhibition ([2]; parasite line A) 2.49% | activity, negative = inhibition ([2]; parasite line B) 4.17% | Potency (AS120) | Potency (ATS189) | Potency (CP192) | Potency (CP201) | Potency (CP211) | Potency (CP237) | Potency (CP238) | Potency (CP262) | Potency (CP286) | Potency (CP315) | Potency (CP325) | Potency (DFO2036) | Potency (Dd2) | Potency (ECU) | Potency (FAB9) | Potency (HB3) | Potency (N140) | Potency (PC49)

Nc1nc(/C(=C/CC(=O)O)C(=O)NC2C(=O)N3C(C(=O)O)=CCSC23)cs1 (configuration not stated)
inactive: Potency [1] | activity, negative = inhibition ([2]; parasite line A) -3.7% | activity, negative = inhibition ([2]; parasite line B) 3.34% | Potency (AS120) | Potency (ATS189) | Potency (CP192) | Potency (CP201) | Potency (CP211) | Potency (CP237) | Potency (CP238) | Potency (CP262) | Potency (CP286) | Potency (CP315) | Potency (CP325) | Potency (DFO2036) | Potency (Dd2) | Potency (ECU) | Potency (FAB9) | Potency (N140) | Potency (PC49)

CC[C@@H]1/C=C(\C)C[C@H](C)C[C@H](OC)[C@H]2O[C@@](O)(C(=O)C(=O)N3CCCC[C@H]3C(=O)O[C@H](/C(C)=C/[C@@H]3CC[C@H](Cl)[C@H](OC)C3)[C@H](C)[C@@H](O)CC1=O)[C@H](C)C[C@@H]2OC
inactive: Potency [1] | activity, negative = inhibition ([2]; parasite line A) 10.4% | activity, negative = inhibition ([2]; parasite line B) 3.17% | Potency (AS120) | Potency (ATS189) | Potency (CP192) | Potency (CP201) | Potency (CP211) | Potency (CP237) | Potency (CP238) | Potency (CP262) | Potency (CP286) | Potency (CP315) | Potency (CP325) | Potency (DFO2036) | Potency (Dd2) | Potency (ECU) | Potency (FAB9) | Potency (HB3) | Potency (N140) | Potency (PC49)

CO/N=C(/C(=O)N[C@@H]1C(=O)N2C(C(=O)O)=C(CSc3cnns3)CS[C@H]12)c1csc(N)n1
inactive: Potency [1] | activity, negative = inhibition ([2]; parasite line A) 8.36% | activity, negative = inhibition ([2]; parasite line B) 11.8% | Potency (AS120) | Potency (ATS189) | Potency (CP192) | Potency (CP201) | Potency (CP211) | Potency (CP237) | Potency (CP238) | Potency (CP262) | Potency (CP286) | Potency (CP315) | Potency (CP325) | Potency (DFO2036) | Potency (Dd2) | Potency (ECU) | Potency (FAB9) | Potency (HB3) | Potency (N140) | Potency (PC49)

CCN(CC)C(=O)[C@@]1(c2ccccc2)C[C@@H]1CN
inactive: Potency [1] | activity, negative = inhibition ([2]; parasite line A) 3.47% | activity, negative = inhibition ([2]; parasite line B) 2.1% | Potency (AS120) | Potency (ATS189) | Potency (CP192) | Potency (CP201) | Potency (CP211) | Potency (CP237) | Potency (CP238) | Potency (CP262) | Potency (CP286) | Potency (CP315) | Potency (CP325) | Potency (DFO2036) | Potency (Dd2) | Potency (ECU) | Potency (FAB9) | Potency (HB3) | Potency (N140) | Potency (PC49)

CCCCCCCCCCCCCCCC(=O)OC[C@H](O)[C@H]1OC[C@@H](O)[C@@H]1O
inactive: Potency [1] | activity, negative = inhibition ([2]; parasite line A) -0.407% | activity, negative = inhibition ([2]; parasite line B) -6.82% | Potency (AS120) | Potency (ATS189) | Potency (CP192) | Potency (CP201) | Potency (CP211) | Potency (CP237) | Potency (CP238) | Potency (CP262) | Potency (CP286) | Potency (CP315) | Potency (CP325) | Potency (DFO2036) | Potency (Dd2) | Potency (ECU) | Potency (FAB9) | Potency (HB3) | Potency (N140) | Potency (PC49)
